Laboratory results published in PMC4552634, “A New Set of Chemical Starting Points with Plasmodium falciparum Transmission-Blocking Potential for Antimalarial Drug Discovery” (PLoS ONE, 2015).
Like-named read-outs stand apart in the source and are kept apart here. Out of some 13,000 compounds screened, about 3,200 (25%) showed an effect of 50% or more. This is one part of the list.

Test system: P. falciparum stage V gametocytes
Parameters: BacTiter-Glo ATP luminescence viability of purified stage V gametocytes in 384-well plates, per cent inhibition versus DMSO
Details: 48 h, 5 µM, inhibitor

## O=C(Nc1ccc(Cn2ncc(N3CCCNCC3)c(Cl)c2=O)cc1)Nc1cc(F)cc(C(F)(F)F)c1 [TCMDC-133317]
  % Inhibition: -20.94%

## CC(C)N(Cc1ccccc1)C(=O)CN1C(=O)COc2ccc(S(=O)(=O)N3CCCCCC3)cc21 [TCMDC-124755]
  % Inhibition: -21.1%

## CN1CCC(N2CCN(CCOc3cc(NC(=O)/C=C/c4ccccc4Cl)ccc3Br)CC2)CC1 [TCMDC-140962]
  % Inhibition: 101%

## CC(Oc1ccc(NC(=O)c2cccs2)cc1)C(=O)c1ccc(Cl)cc1 (stereo not drawn) [TCMDC-125438]
  % Inhibition: 17.92%

## O=C1CSc2ccc(CNC3CCN(CCc4c(Cl)cnc5ccc(Cl)cc45)CC3)nc2N1 [TCMDC-141959]
  % Inhibition: 32.4%

## CCCCCCCc1c(C)[nH]c2cc(OC)ccc2c1=O [TCMDC-137173]
  % Inhibition: 75.71%

## O=C(/C=C/c1cccc2ccccc12)NC1CCC(CN2CCC(c3c[nH]c4ccccc34)CC2)CC1 (stereo not drawn) [TCMDC-139721]
% Inhibition
  % Inhibition: -23.68%

## Cc1ccc(F)c(CN2CCC(N3CC(c4ccccc4)(c4ccccc4)OC3=O)CC2)c1Cl [TCMDC-136067]
  % Inhibition: -42.69%

## C=C[C@H]1CN(CCCCCCC)CC[C@H]1CC(O)Cc1ccnc2cc(O)c(OC)cc12 (stereo partly drawn) [TCMDC-139963]
  % Inhibition: 16.88%

## O=C(O)C(F)(F)F.O=C1CCCN1CCCNCc1ccc(-c2ccc(-c3nc4cc(C(F)(F)F)ccc4[nH]3)s2)cc1 [TCMDC-132764]
  % Inhibition: -35.61%

## CCc1cc2c3c(N)nc(N)nc3ccc2n1C(CC)CC [TCMDC-137309]
  % Inhibition: 2.246%

## Nc1ncc(-c2ccc3ncccc3c2)c(N)n1 [TCMDC-133421]
  % Inhibition: 0.5405%

## CC(C)CCNC(=O)C1Cc2c([nH]c3cc(Cl)ccc23)C2(CCN(CCc3ccccc3)CC2)N1 (stereo not drawn) [TCMDC-141294]
  % Inhibition: 25.11%

## COc1ccc(CNCc2cccc(-c3cccc(-c4nc5cccc(C)c5[nH]4)c3)c2)cc1.O=C(O)C(F)(F)F [TCMDC-132732]
  % Inhibition: -64.2%

## O=C(/C=C/c1cccc2ccccc12)NC1CCC(CN2CCC(c3c[nH]c4ccccc34)CC2)CC1 (stereo not drawn) [TCMDC-139706]
% Inhibition
  % Inhibition: -11.81%

## COC(=O)c1ccc(C(=O)NCCCCN2CCC(c3ccc4c(c3OC)CCCC4)CC2)cc1-c1ccc(C(F)(F)F)cc1 [TCMDC-138705]
  % Inhibition: -64.43%

## COc1ccc(-c2cc(NCc3ccc(-n4ccnc4)cc3)nc(Nc3ccccc3)n2)cc1 [TCMDC-133466]
  % Inhibition: 0.1166%

## Cc1cccc2[nH]c(-c3cccc(-c4ccc(CNCc5ccccc5)cc4)c3)nc12 [TCMDC-132710]
  % Inhibition: 64.93%

## CCCCCC(C)C(C)c1cc(O)c2c(c1)OC(C)(C)CC2=Cc1ccncc1 (stereo not drawn) [TCMDC-131746]
  % Inhibition: -25.77%

## N#Cc1ccc(CN2CCC(Oc3ccc(NC(=O)c4ccco4)cc3Cl)CC2)cc1 [TCMDC-133957]
  % Inhibition: 8.133%

## COc1ccccc1-c1csc(C(=O)NCC2CCN(Cc3ccc(C(C)C)cc3)C2)c1 (stereo not drawn) [TCMDC-134510]
  % Inhibition: -33.71%

## CCC(=O)N[C@@H]1CN[C@@H](C#Cc2cc3c(Nc4ccc(OCc5cccc(F)c5)c(Cl)c4)ncnc3s2)C1 [TCMDC-135410]
  % Inhibition: -39.51%

## Cn1cncc1C(=O)Nc1ccc(-c2cccc(-c3nc4ccc(C(F)(F)F)cc4[nH]3)c2)cc1 [TCMDC-137062]
  % Inhibition: -23.24%

## COc1cc(N)c(Cl)cc1C(=O)NCC1CCN(c2nc(C)cc(C)n2)CC1 [TCMDC-124850]
  % Inhibition: 17.19%

## Cl.Oc1ccc(C2CNCCc3c2cc(O)c(OCc2ccccc2)c3Cl)cc1 (stereo not drawn) [TCMDC-141979]
  % Inhibition: 17.32%

## CCn1c(-c2nonc2N)nc2c(-c3cccc(NC(=O)Nc4ccc5c(c4)CCC5)c3)ncc(OCCCN)c21 [TCMDC-136191]
  % Inhibition: 95.55%

## Cn1cc(C(=O)Nc2cccc(-c3cccc(-c4nc5ccc(F)cc5[nH]4)c3)c2)n(C)c1=O [TCMDC-137136]
  % Inhibition: -0.01557%

## COc1cc2c(cc1CCNCCCCNCCc1cc3c(cc1OC)CCCC3)CCCC2 [TCMDC-137319]
  % Inhibition: 108.4%

## CN1CCCC(CN2CCN(Cc3ccc(-c4cccc(-c5nc6ccc(F)cc6[nH]5)c4)cc3)CC2)C1 (stereo not drawn) [TCMDC-133883]
  % Inhibition: 67.8%

## Oc1cccc(-c2nc(-c3cccc(I)c3)c(-c3ccc(-c4nc(-c5cccc(O)c5)[nH]c4-c4cccc(I)c4)cc3)[nH]2)c1 [TCMDC-125665]
  % Inhibition: 42.71%

## O=C(C=Cc1ccc(Br)cc1)N1CCC(CCN2CCC(c3c[nH]c4ccccc34)CC2)CC1 [TCMDC-139939]
  % Inhibition: 87.97%

## CN(C(=O)c1nn(-c2ccccn2)c2nccc(-c3cccs3)c12)C1CCCCC1 [TCMDC-124797]
  % Inhibition: 11.83%

## COc1cccc2cc(C(=O)N[C@@H](CC(C)C)C(=O)N[C@H](C=NN3CCOC3=O)Cc3ccccc3)oc12 [TCMDC-136074]
  % Inhibition: -0.683%

## O=C(O[C@H]1CN[C@H](C#Cc2cc3c(Nc4ccc(OCc5cccc(F)c5)c(Cl)c4)ncnc3s2)C1)N1CCCC1 [TCMDC-135291]
  % Inhibition: -17.95%

## CC1(C)[C@H]2CC[C@@H](CNc3nc(NCC(=O)Nc4ccc5ccccc5c4)nc(N4CCC(N5CCCC5)CC4)n3)[C@@H]1C2 [TCMDC-139977]
  % Inhibition: 10.19%

## CNC(=O)c1cnc(Nc2ccc(OCC(O)CN(C)C)cc2)nc1Nc1cccc([N+](=O)[O-])c1 (stereo not drawn) [TCMDC-141392]
  % Inhibition: 55.28%

## COc1ccc(C=CC(=O)NC2CCC(CN3CCC(c4c[nH]c5ccccc45)CC3)CC2)cc1 (stereo not drawn) [TCMDC-139949]
% Inhibition
  % Inhibition: 103.1%

## CCCCCCCCCC(=O)NCC1CC(Br)=NO1 (stereo not drawn) [TCMDC-137735]
  % Inhibition: 4.616%

## Cc1ccccc1C1CCN(c2ccc(C(=O)Nc3ccccc3)cn2)CC1 [TCMDC-134584]
  % Inhibition: 3.597%

## O=S(=O)(c1cccc(Br)c1)N1CCCCC(c2ccc(C(F)(F)F)cc2)=N1 [TCMDC-134539]
  % Inhibition: -27.96%

## COc1cc(-c2nc(C(C)(C)CN)[nH]c2-c2ccncc2)ccc1Br [TCMDC-140674]
  % Inhibition: -82.82%

## Cc1cccc2[nH]c(-c3ccc(-c4ccc(CN5CCN(c6ccncc6)CC5)cc4)cc3)nc12 [TCMDC-132919]
  % Inhibition: 17.4%

## COc1ccc(CNCc2ccc(F)cc2)cc1-c1ccc(OC)c(S(=O)(=O)NCCN2CCCC2)c1 [TCMDC-132295]
  % Inhibition: 107%

## COc1ccc(Nc2nc(C)cc(NC3CCCC3)n2)cc1 [TCMDC-133465]
  % Inhibition: 24.25%

## COc1ccc(CN2CCCC(OC(c3ccc(F)cc3)c3ccc(F)cc3)C2)c(O)c1 (stereo not drawn) [TCMDC-136166]
  % Inhibition: 23.2%

## O=C(NC1CCN(Cc2cccc(C(F)(F)F)c2)CC1)c1ccc(-c2cccc(C(F)(F)F)c2)s1 [TCMDC-134363]
  % Inhibition: 23.99%

## COc1cccc(/C=C/C(=O)NC2CCC(CN3CCC(c4c[nH]c5ccccc45)CC3)CC2)c1 (stereo not drawn) [TCMDC-139703]
% Inhibition
  % Inhibition: 100.1%

## O=C(O)C(F)(F)F.c1ccc2[nH]c(-c3ccc(-c4ccc(CNCC5CCCO5)cc4)s3)nc2c1 (stereo not drawn) [TCMDC-133106]
  % Inhibition: -3.113%

## O=C(Cn1c(CCc2cccc(F)c2F)nc(=O)c2ccccc21)N(CCN1CCCC1)Cc1ccc(-c2ccc(C(F)(F)F)cc2)cc1 [TCMDC-141059]
  % Inhibition: 66.66%

## O=C(Nc1cc(C(F)(F)F)cc(C(F)(F)F)c1)c1cccc([N+](=O)[O-])c1 [TCMDC-123503]
  % Inhibition: -13.95%

## Cc1cccc2nc(-c3ccc(-c4ccc(NC(=O)NCc5ccccc5)cc4)s3)[nH]c12 [TCMDC-133156]
  % Inhibition: 6.679%

## COc1ccc(NC(=O)[C@H](C)Nc2cc(C)nc(NCC3CCCCC3)n2)cc1 [TCMDC-134922]
  % Inhibition: -9.943%

## COc1cccc(/C=C/C(=O)NC2CCC(CN3CCC(c4c[nH]c5ccccc45)CC3)CC2)c1 (stereo not drawn) [TCMDC-139718]
% Inhibition
  % Inhibition: 98.17%

## CCc1cn2c3c(cc(C(=O)N[C@@H](Cc4cccc(F)c4)[C@H](O)CNC4CCOCC4)cc13)N(C)S(=O)(=O)CC2 [TCMDC-135661]
  % Inhibition: 11.24%

## CC(CCNc1c2ccccc2nc2ccccc12)N1CCN(C)CC1 (stereo not drawn) [TCMDC-138011]
  % Inhibition: 98.03%

## CCOc1ccc2nc3cc(NC(=O)c4ccco4)ccc3c(N)c2c1 [TCMDC-125004]
  % Inhibition: 120.6%

## COc1ccc(C=CC(=O)NC2CCC(CN3CCC(c4c[nH]c5ccccc45)CC3)CC2)cc1 (stereo not drawn) [TCMDC-139933]
% Inhibition
  % Inhibition: 46.2%

## NC(N)=Nc1ccc(OCCCCCOc2ccc(N=C(N)N)c(Cl)c2)cc1Cl [TCMDC-137577]
  % Inhibition: 34.57%

## CC(C)Oc1cc2c(cc1NS(=O)(=O)c1ccc(-c3cccs3)cc1)CCN(C)CC2 [TCMDC-141486]
  % Inhibition: 15.65%

## COc1cc(/C=C/C(=O)NC2CCC(CN3CCC(c4c[nH]c5ccccc45)CC3)CC2)ccc1O (stereo not drawn) [TCMDC-139756]
% Inhibition
  % Inhibition: -29.87%

## CCc1cn(CC(=O)N(CCOc2ccc(-c3ccc(C(F)(F)F)cc3)cc2)CCN(CC)CC)c(SCc2ccc(F)cc2)nc1=O [TCMDC-140925]
  % Inhibition: 116.2%

## COc1cc(NC(=O)c2ccc(-c3ccccc3)cc2)ccc1OCCCN1CCC(c2ccccc2)CC1 [TCMDC-141370]
  % Inhibition: -49.11%

## COc1cc(/C=C/C(=O)NC2CCC(CN3CCC(c4c[nH]c5ccccc45)CC3)CC2)ccc1O (stereo not drawn) [TCMDC-139766]
% Inhibition
  % Inhibition: -65.69%

## COc1cc(CN2CCC(N3CCc4cc(NC(=O)c5cc(C)on5)ccc43)C2)ccc1F (stereo not drawn) [TCMDC-135084]
  % Inhibition: -32.41%

## CCOC(=O)c1c(NC(NC(=O)c2ccc(C(C)(C)C)cc2)C(Cl)(Cl)Cl)sc2c1CCCC2 (stereo not drawn) [TCMDC-125722]
  % Inhibition: 17.61%

## c1ccc2c(NCCCCCCNc3ccnc4ccccc34)ccnc2c1 [TCMDC-137913]
  % Inhibition: 91.15%

## CCn1c(Sc2ccc(C#N)c([N+](=O)[O-])c2)nnc1-c1cccc(Cl)c1 [TCMDC-135592]
  % Inhibition: 10.47%

## O=C(Nc1cccc(CN2CCCN(CC3CCCCC3)CC2)c1)c1cc2ccccc2s1 [TCMDC-141863]
  % Inhibition: -96.88%

## Cc1cccc2[nH]cc(C3CCN(CC4CCC(NC(=O)/C=C/c5ccc(Cl)c(Cl)c5)CC4)CC3)c12 (stereo not drawn) [TCMDC-140137]
  % Inhibition: 108%
